39 compounds from PubChem BioAssay (NCI) can be followed below.

Molecules are shown by their SMILES. The panel holds about 79,000 compounds, 15% with a hit somewhere; the sample as a whole holds those more often. Unmarked numbers belong to inactive results. Activity calls are given as the source filed them. Cut-off read from the data, not from the text of the source: active = growth inhibition above about 70%; inactive = the rest.

This test is described as follows: NCI Yeast Anticancer Drug Screen. Data for the mec2-1 strain (AID 157). To be noted: S. cerevisiae mec2-1 strain, at 50.0 µM, hits give high values. In short, it runs like this: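 Test agents were screened against the mec2-1 yeast strain, with defined DNA repair or cell cycle alteration. Growth was scored as inhibition against vehicle-only controls.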
On to `C/C(=N\NC(=S)SCc1ccccc1)c1ccccn1`, for which the growth inhibition was 90.2% (active).
For `CC[C@@]1(O)C(=O)OCc2c1cc1n(c2=O)Cc2cc3c(N)cccc3nc2-1` the value was 36.7%; for `CN(C)c1ccc(Sc2ccc3nc(N)nc(N)c3c2)cc1`, 89.3% (active).
As to `CC(=O)OCCOCNC(=S)N/N=C(\C)c1cnccn1`, the growth inhibition is 59.7%.
`COc1ccc(C2c3cc4c(cc3OC(C)(O)C2C)OCO4)c(OC)c1` (centres undefined): the growth inhibition is 94% (active).
With `COc1cc(C2SCC(=O)N2c2ccc(-c3ccc(-n4c(-c5ccccc5)nc5ccccc5c4=O)cc3)cc2)cc(OC)c1OC` (centres undefined) the figure was 19.6%; with `COc1ccc(Br)c(C(=O)Sc2nnnn2-c2cccc(Cl)c2)c1`, 88.9% (active).
For `O=C(NNc1ccnc2cc(Cl)ccc12)/C(=C\c1ccccc1Cl)NC(=O)c1ccccc1` the value was 39.6%.
For `CSC(=S)Nc1cccc(C)n1` the value was 31.6%; for `O=C(/C=C\c1ccc(Cl)cc1Cl)c1cccs1`, -6.25%; for `COc1ccc(-c2cn(-c3ccc(I)cc3)c3ncnc(N)c23)cc1`, 1.7%.
`CN(C)c1ccc(C(C#N)=C(C#N)C#N)cc1`: the growth inhibition is 89.3% (active).
For `COc1cc(/C=C2\CCc3ccccc3C2=O)cc(OC)c1OC` the value was 25.6%.
Consider `CC(C)/C(Cl)=N\OC(=O)Nc1cccc(Cl)c1`, for which the growth inhibition is 87.8% (active).
With `CC1(C)[C@@H]2CC[C@]1(C)[C@H](OC(=O)CSC#N)C2` the figure was 98% (active).
With `NNC(=O)CCc1ccc2ccc3ccccc3c2c1` the figure was -10.2%; with `COc1ccc(/C(C)=N/OC(=O)c2c(-c3ccccc3Cl)noc2C)cc1CN1CCOCC1`, 14.3%; with `C=CC(C)(O)CCC1C(=C)C(O)CC2C(C)(C)CCCC12C` (centres undefined), 44.5%.
With `S=C(Nc1ccc(Cl)c(Cl)c1)SCc1ccc2c(c1)OCO2` the figure was 92.1% (active).
On to `COc1cc(C2C3=C(COC3=O)Oc3cc4c(cc32)OCO4)ccc1O` (centres undefined), for which the growth inhibition is 32.2%.
For `S=C(Nc1ccc(Cl)cc1)SC1CCCCC1` the value was 85.5% (active); for `Nc1nc(-c2cccnc2)cc(-c2cc(-c3cccnc3)nc(N)n2)n1`, 1.1%.
With `COC1=CC(=O)C2C(C1=O)C(c1ccc(Cl)cc1)[C@@H]2C` (some centres undefined) the figure was 93.8% (active).
For `c1ccc(-c2nc3cccnc3s2)cc1` the value was 9.5%; for `O=[N+]([O-])c1cc(CCl)ccc1CCl`, 98.9% (active).
Regarding `COc1ccc(/C=C2\SC(=S)N(/C=C/c3nc4ccccc4[nH]c3=O)C2=O)cc1OC`, the growth inhibition is 68.1%.
With `CCCN(CCC)CC(O)c1cc(-c2ccc(Cl)cc2)nc2c(C)c(Cl)ccc12` (centres undefined) the figure was 98.9% (active); with `O=C(Nc1ccccc1)OCCc1ccc(Cl)c(Cl)c1`, 95.3% (active).
`CC(O)C(O)C(O)C(/C=N\Nc1ccccc1)=N/Nc1ccccc1` (centres undefined): the growth inhibition was 58.3%.
For `C#CCCCc1ccccc1` the value was 47.4%; for `CC(=O)Cc1ccc[cH-]1.[Fe+2].c1cc[cH-]c1`, 60.6%.
With `Cc1cc(I)ccc1N` the figure was 88.2% (active); with `FC(F)(F)c1cc(NC(=S)N2c3ccccc3-n3cccc3C2c2cccnc2)cc(C(F)(F)F)c1` (centres undefined), 47.1%.
With `CC(C)(CN1CCCCC1)C(=O)CC(SCCS(=O)(=O)O)c1ccc(Br)cc1` (centres undefined) the figure was 52.9%; with `C[Si](C)(C)CNC(=O)OCc1ccccc1`, 21.9%.
`CC(C(=O)N1C(=O)N(C(=O)[C@H](C)C(O)c2ccccc2)[C@H](c2ccccc2)[C@H]1c1ccccc1)[C@@H](O)c1ccccc1` (some centres undefined): the growth inhibition was 73.2% (active).
With `Oc1cccc2c(Cl)ccnc12` the figure was 93.2% (active); with `O=C1C=CC(=C(c2ccccc2)c2ccccc2)c2ccccc21`, 15.1%.
In the case of `S=C(S)NN1CCOCC1`, the growth inhibition is 97.8% (active).
